According to the supplement of paper PMC11417369:
± gives the standard deviation of the averaged measurements. Over roughly 25,000 sequences, “ln(normalized median fluorescence intensity)” has its median near 8.9; the highest 2% begin near 10. The sample as a whole holds a higher share of the highest values than the screen did.

test system: PfAP2-LT AP2 domain (GST-tagged); experiment: gcPBM binding intensity (ln(normalized median fluorescence intensity)); higher = stronger DNA binding
Summary of the method: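 Probes on an Agilent 4 × 180k array were primer-extended, double-stranded and 36 bp long, taken from intergenic genomic regions, with negative controls added. GST-tagged P. falciparum DNA-binding domains from E. coli, about 25 μg on average, were applied to the array for 1 h in 1× PBS containing 1% milk, 0.2 mg/ml BSA, 0.5% salmon testes DNA and 0.03% Triton X-100. Binding intensity, obtained after Alexa488 anti-GST antibody detection and a 488 nm scan, is the highest Masliner-normalised natural-log median intensity across replicate spots of either probe orientation.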

Row | Sequence | gcPBM binding intensity (ln)
1 | TATACAGGAATATTTTTACACACTAATAATTATAAA [CACACA_site8477] | 8.73 ± 0.5
2 | ATATGCTATTTACTAGTGCAAAATATTTAAAATATG [GTGCAC_site9517] | 8.61 ± 0.36
3 | AAAAAAAAAAAACACACACACATAGACCTCCAATAG [CACACA_site3562] | 9.77 ± 0.25
4 | CTAAAATACGAACACACACACACATATAAATAAATA [CACACA_site7872] | 10.2 ± 0.33
5 | AAAAAAATTTGGCATACACACACACCCCCACCCACA [CACACA_site8094] | 10.41 ± 0.05
6 | AAAGAAAAAAAAAACACACACACACGCATTCAATAT [CACACA_site6169] | 10.1 ± 0.13
7 | AGTAGTCTGGAGAAATGTACACAGTATCTGGTAGCT [XGTACX_site4871] | 8.86 ± 0.44
8 | TAAAAAAAAACATGATGTACATAAAATTTTTTACTT [XGTACX_site7056] | 8.59 ± 0.47
9 | ATATAATATATATATAAACACACAAAAAAAATTATA [CACACA_site8434] | 8.97 ± 0.45
10 | TAATAAATAAGACACACACACATATATATATATTAT [CACACA_site1389] | 9.8 ± 0.2
11 | AGTAAAAGAAAGCACACACACATGTATTTATGTATG [CACACA_site5998] | 9.71 ± 0.42
12 | AAAAAAAAAAAACACACACACACATAAATATATATA [CACACA_site149] | 10.1 ± 0.18
13 | AAAAAAAAAAAAAATACACACACACCGATATATATA [CACACA_site8142] | 9.775 ± 0.092
14 | GGGTATATATTATTATGTACACATGTATAAAATAAG [XGTACX_site2633] | 8.8 ± 0.52
15 | AAATATTATGTGGCAAGTACATAAAGAAAATGCTTA [XGTACX_site3356] | 8.89 ± 0.56
16 | ATAAATAAATACTAGGCACACACACCGATATATATA [CACACA_site8649] | 9.76 ± 0.22
17 | TTTAATTTGTTATACACACACAAAAAAAATTATAAA [CACACA_site3937] | 8.93 ± 0.46
18 | TATATTATAAATTAATGTACGTAATTTTTTTTTTTT [XGTACX_site2500] | 8.38 ± 0.48
19 | AAATAAAGCACACCGACACACACATATATATATATA [CACACA_site8256] | 10.03 ± 0.057
20 | AACTCACGAGGACACACACACATATATATATATATA [CACACA_site4711] | 10.38 ± 0.035
21 | TATGTGCACCCATGTACATGCGGACATATGTTATAT [TGCATGCA_site383] | 9.04 ± 0.42
22 | TACACAAGCAGACACACACACATATAGATTTATATA [CACACA_site6715] | 9.65 ± 0.35
23 | AAAAAAAAAAAACATACACACATACATACAGATATA [CACACA_site4681] | 9.32 ± 0.36
24 | GACATATTCCCCCCCACACACACACCCACATACATA [CACACA_site2302] | 11.1 ± 0.18

Row | Sequence | gcPBM binding intensity (ln)
25 | TACACCCACCCACATACACACACATACACATATATA [CACACA_site8503] | 10.1 ± 0.21
26 | CACACCCACAGACACACACACACATATATAATATAT [CACACA_site594] | 10.2 ± 0.54
27 | TATAATCATATACACGCATGTATAAAATTTAATACT [TGCATGCA_site700] | 8.96 ± 0.35
28 | ATACAATAAAGGTGTACACATATATGATGCAAGATG [CACACA_site5897] | 9.29 ± 0.52
29 | ACATTCAATAAACGTCGTACACTTTCCTTTTTATGA [XGTACX_site3274] | 8.86 ± 0.52
30 | TAGGAAAAGAAAAGCACACACATAAATAGATATATA [CACACA_site6382] | 9.43 ± 0.54
31 | TATATATATATATATTGTACACATACATGTAGTTTT [XGTACX_site4848] | 9.48 ± 0.49
32 | TTTATTCTTGAGTATTGTACATATGTGTTTGTATAT [XGTACX_site5706] | 8.93 ± 0.45
33 | AATATAATATAAGGATCACACACAAACACCCATATA [CACACA_site8084] | 9.77 ± 0.2
34 | TATACTCAGAAACACACACACACACCCAAAAAAAAA [CACACA_site4434] | 10.1 ± 0.35
35 | AACTTTGGCAAACACACACACACACCCACACCCACA [CACACA_site588] | 10.1 ± 0.42
36 | AGGATATGCAGACACACACACATATAGATTTATATA [CACACA_site7100] | 9.56 ± 0.43
37 | TGATAATAAGCATACACACACACACTAAAAAAAAAA [CACACA_site6478] | 9.94 ± 0.38
38 | ACCATTTGTAGGTAAACACACATTATTATTAATATC [CACACA_site2635] | 8.93 ± 0.4
39 | CTAATGATCATATATACACACACACTAATAAAAAAA [CACACA_site9329] | 9.64 ± 0.14
40 | TTTATTAATGGACACACACACACACCCAAAATAAAA [CACACA_site4294] | 10 ± 0.13
41 | AAAATACAGAAACACACACACACACCCATATATATA [CACACA_site3559] | 10.31 ± 0.014
42 | ATGATTATTTTAAAAAGTACTAATTATTATTTTTTT [XGTACX_site7242] | 8.34 ± 0.47
43 | TGAAAAAAGAAAAATACACACATATAATATAATATA [CACACA_site2255] | 9.02 ± 0.49
44 | TTAATACCCGGACACACACACACAAAATAAAATACA [CACACA_site4296] | 9.85 ± 0.27
45 | AGGATACACGGACACACACACATATATATATATATA [CACACA_site4654] | 10.43 ± 0.078
46 | TACATATACATATACACACACACACCCAAATAAATA [CACACA_site1344] | 10.04 ± 0.05
47 | TATTAATACAGACACACACACACACTAATTAAAATA [CACACA_site7967] | 9.96 ± 0.2
